Source: PubChem BioAssay AID1159580 (chemical genetic matrix, 2015)
The whole screen tested about 5,500 compounds, of which about 2,000 (36%) were called active. Inconclusive results (about 18%) are left out. Rule as the data show it: active = normalized growth mostly below about 0.91 (no sharp cut-off); inconclusive = no clear call, values can overlap the other calls; inactive = mostly above about 0.92. The list shows a part of the results.

Experiment: chemical genetic growth profiling, strain panel (AID 1159580);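 also: tested at 20 µM; growth read once vehicle control cultures reached saturation at 30 °C; 1 = growth at the plate median or of vehicle wells; lower values mean less growth of the strain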
Conditions: S. cerevisiae deletion strains, growth OD
[1] = locus YAL021C, strain ccr4, active compounds read low
[2] = locus YAL026C, strain drs2, active compounds read low
[3] = locus YAL030W, strain snc1, active compounds read low
[4] = locus YBL061C, strain skt5, active compounds read low
[5] = locus YBR009C, strain hhf1, active compounds read low
[6] = locus YBR023C, strain chs3, active compounds read low
[7] = locus YBR171W, strain sec66, active compounds read low
[8] = locus YBR231C, strain swc5, active compounds read low
[9] = locus YBR279W, strain paf1, active compounds read low
[10] = locus YCL011C, strain gbp2, active compounds read low
[11] = locus YCL016C, strain dcc1, active compounds read low
[12] = locus YCL061C, strain MRC1, active compounds read low
[13] = locus YCL069W, strain vba3, active compounds read low
[14] = locus YCR088W, strain abp1, active compounds read low
[15] = locus YDL005C, strain med2, active compounds read low
[16] = locus YDL040C, strain nat1, active compounds read low
[17] = locus YDR001C, strain nth1, active compounds read low
[18] = locus YDR069C, strain doa4, active compounds read low
[19] = locus YDR137W, strain rgp1, active compounds read low
[20] = locus YDR159W, strain sac3, active compounds read low
[21] = locus YDR297W, strain sur2, active compounds read low
[22] = locus YDR334W, strain swr1, active compounds read low
[23] = locus YDR335W, strain msn5, active compounds read low
[24] = locus YDR392W, strain spt3, active compounds read low
[25] = locus YEL003W, strain gim4, active compounds read low
[26] = locus YEL037C, strain rad23, active compounds read low
[27] = locus YEL061C, strain CIN8 (second series), active compounds read low
[28] = locus YER015W, strain faa2, active compounds read low
[29] = locus YER016W, strain bim1, active compounds read low
[30] = locus YER111C, strain swi4, active compounds read low
[31] = locus YER155C, strain BEM2 (second series), active compounds read low
[32] = locus YFR010W, strain ubp6, active compounds read low
[33] = locus YGL167C, strain pmr1, active compounds read low
[34] = locus YGL173C, strain kem1, active compounds read low
[35] = locus YGL227W, strain vid30, active compounds read low
[36] = locus YGL240W, strain doc1, active compounds read low
[37] = locus YGL253W, strain hxk2, active compounds read low
[38] = locus YHR013C, strain ard1, active compounds read low
[39] = locus YHR027C, strain rpn1, active compounds read low
[40] = locus YHR030C, strain SLT2, active compounds read low
[41] = locus YHR079C, strain IRE1, active compounds read low
[42] = locus YHR142W, strain chs7, active compounds read low
[43] = locus YJL092W, strain hpr5, active compounds read low
[44] = locus YJL095W, strain BCK1 (second series), active compounds read low
[45] = locus YJL095W, strain BCK1, active compounds read low
[46] = locus YJL115W, strain asf1, active compounds read low
[47] = locus YJL129C, strain trk1, active compounds read low
[48] = locus YJL154C, strain vps35, active compounds read low
[49] = locus YJL164C, strain tpk1, active compounds read low
[50] = locus YJL166W, strain qcr8, active compounds read low
[51] = locus YJL187C, strain SWE1, active compounds read low
[52] = locus YJR066W, strain TOR1, active compounds read low
[53] = locus YKL160W, strain elf1, active compounds read low
[54] = locus YKR026C, strain gcn3, active compounds read low
[55] = locus YKR091W, strain srl3, active compounds read low
[56] = locus YLL001W, strain dnm1, active compounds read low
[57] = locus YLL026W, active compounds read low
[58] = locus YLL041C, strain sdh2, active compounds read low
[59] = locus YLR027C, strain aat2, active compounds read low
[60] = locus YLR113W, strain HOG1, active compounds read low
[61] = locus YLR221C, strain rsa3, active compounds read low
[62] = locus YLR258W, strain gsy2, active compounds read low
[63] = locus YLR262C, strain YPT6 (second series), active compounds read low
[64] = locus YLR320W, strain mms22, active compounds read low
[65] = locus YLR342W, strain FKS1, active compounds read low
[66] = locus YLR357W, strain rsc2, active compounds read low
[67] = locus YLR370C, strain arc18, active compounds read low
[68] = locus YLR384C, strain iki3, active compounds read low
[69] = locus YML120C, strain ndi1, active compounds read low
[70] = locus YMR058W, strain fet3, active compounds read low
[71] = locus YMR125W, strain sto1, active compounds read low
[72] = locus YMR129W, active compounds read low
[73] = locus YMR205C, strain PFK2, active compounds read low
[74] = locus YMR231W, strain pep5, active compounds read low
[75] = locus YNL071W, strain lat1, active compounds read low
[76] = locus YNL183C, strain NPR1, active compounds read low
[77] = locus YNL209W, strain ssb2, active compounds read low
[78] = locus YNL248C, strain rpa49, active compounds read low
[79] = locus YNL322C, strain KRE1 (second series), active compounds read low
[80] = locus YNR049C, strain mso1, active compounds read low
[81] = locus YOR001W, strain rrp6, active compounds read low
[82] = locus YOR070C, strain gyp1, active compounds read low
[83] = locus YOR080W, strain dia2, active compounds read low
[84] = locus YOR083W, strain WHI5, active compounds read low
[85] = locus YOR106W, strain vam3, active compounds read low
[86] = locus YOR231W, strain MKK1, active compounds read low
[87] = locus YOR265W, strain rbl2, active compounds read low
[88] = locus YOR270C, strain vph1, active compounds read low
[89] = locus YOR290C, strain snf2, active compounds read low
[90] = locus YPL051W, strain arl3, active compounds read low
[91] = locus YPL078C, strain atp4, active compounds read low
[92] = locus YPL106C, strain sse1, active compounds read low
[93] = locus YPL240C, strain hsp82, active compounds read low
[94] = locus YPL256C, strain CLN2, active compounds read low

Measured: normalized growth

O=c1c2cc(O)c(O)cc2oc2cc(O)c(C3O[C@H](CO)[C@H](O)[C@@H](O)[C@H]3O)c(O)c12 (stereo not given in full)
inactive: [1] 1.01 | [2] 1.02 | [3] 1.02 | [4] 1.03 | [5] 1.08 | [6] 1.02 | [7] 1.02 | [8] 1.03 | [9] 1.01 | [10] 1.04 | [11] 1.02 | [12] 1.02 | [13] 1.02 | [14] 1.03 | [15] 1.04 | [16] 1.02 | [17] 1.02 | [18] 1.03 | [19] 1.04 | [20] 1.11 | locus YDR195W, strain ref2 1.12 | [21] 1.04 | [22] 1.01 | [23] 1.01 | [24] 1.07 | [25] 1.02 | [26] 1.02 | [27] 1.02 | [28] 1 | [29] 1.04 | [30] 1.03 | [31] 1.12 | [32] 1.02 | [33] 1.03 | [34] 1.03 | [35] 1.04 | [37] 0.986 | [38] 1 | [39] 1.01 | [40] 0.973 | [41] 0.982 | [42] 0.945 | [43] 1.03 | [44] 1.02 | [45] 1.03 | [46] 1.01 | [47] 0.999 | [48] 1.02 | [49] 0.98 | [50] 0.993 | [51] 1.02 | [52] 0.937 | [53] 0.988 | [54] 1.02 | [55] 1.03 | [56] 1.04 | [57] 1.02 | [58] 1.01 | [59] 1.01 | [60] 1.1 | [61] 0.985 | [62] 1.06 | [63] 1.02 | [64] 1.07 | [65] 1.03 | [66] 1.01 | [67] 1.01 | [68] 1.01 | [69] 1 | [70] 1.01 | [71] 1.07 | [72] 1.02 | [74] 1.02 | [75] 1.02 | [76] 0.98 | [77] 0.986 | [78] 0.992 | [79] 1.02 | [80] 1.03 | [81] 0.981 | [82] 0.999 | [83] 1.03 | [84] 0.968 | [85] 0.887 | [86] 0.988 | [87] 1.01 | [88] 0.938 | [89] 0.995 | [90] 0.961 | [91] 0.969 | [92] 1.05 | [93] 0.997 | [94] 1
active: [36] 1.14 [resistant] | [73] 1.13 [resistant]

O=c1c(-c2ccc(O)cc2)coc2c(C3O[C@H](CO)[C@@H](O)[C@H](O)[C@H]3O)c(O)ccc12 (stereo not given in full)
inactive: [1] 1.01 | [2] 0.991 | [3] 0.982 | [4] 0.977 | [5] 0.957 | [6] 0.991 | [7] 0.977 | [8] 0.979 | [9] 0.985 | [10] 0.968 | [11] 0.991 | [12] 0.994 | [13] 0.973 | [14] 0.996 | [15] 0.978 | [16] 0.977 | [17] 0.978 | [18] 1 | [19] 0.995 | [20] 0.933 | locus YDR195W, strain ref2 0.951 | [21] 0.978 | [22] 0.973 | [23] 0.987 | [24] 0.876 | [25] 0.979 | [26] 0.973 | [27] 0.974 | [28] 0.993 | [29] 0.989 | [30] 0.98 | [31] 0.947 | [32] 0.977 | [33] 0.965 | [34] 0.977 | [35] 0.982 | [36] 0.957 | [37] 0.982 | [38] 0.921 | [39] 0.987 | [40] 0.957 | [41] 0.976 | [42] 1.04 | [43] 0.992 | [44] 0.987 | [45] 0.973 | [46] 0.98 | [47] 0.997 | [48] 0.972 | [49] 0.999 | [50] 0.98 | [51] 0.977 | [52] 0.898 | [53] 1.04 | [54] 0.982 | [55] 0.98 | [56] 0.99 | [57] 0.993 | [58] 0.992 | [59] 0.965 | [60] 1 | [61] 0.985 | [62] 0.982 | [63] 0.997 | [64] 0.988 | [65] 0.974 | [66] 0.957 | [67] 0.981 | [68] 0.975 | [69] 0.995 | [70] 0.969 | [71] 0.954 | [72] 0.962 | [73] 0.941 | [74] 0.985 | [75] 0.979 | [76] 0.91 | [77] 0.984 | [78] 1.03 | [79] 0.982 | [80] 0.973 | [81] 1.01 | [82] 0.983 | [83] 0.98 | [84] 1.06 | [85] 1.01 | [86] 0.96 | [87] 0.989 | [88] 0.969 | [89] 0.921 | [90] 1.01 | [91] 1.01 | [92] 0.93 | [93] 1.01 | [94] 0.979
